The source of these data is PMC7819943, “Rice protein-binding microarrays: a tool to detect cis-acting elements near promoter regions in rice”.

The full ranking holds about 35,000 sequences; the median of “fluorescence intensity (a.u.)” is about 10,000, and the highest 2% start at about 52,000. Many of the other results were omitted from the sample, so the highest values are more common in it than they were.

The test addresses T1, OsWOX13 (Oryza sativa, UniProt Q5QMM3 1-267).
T1 sequence: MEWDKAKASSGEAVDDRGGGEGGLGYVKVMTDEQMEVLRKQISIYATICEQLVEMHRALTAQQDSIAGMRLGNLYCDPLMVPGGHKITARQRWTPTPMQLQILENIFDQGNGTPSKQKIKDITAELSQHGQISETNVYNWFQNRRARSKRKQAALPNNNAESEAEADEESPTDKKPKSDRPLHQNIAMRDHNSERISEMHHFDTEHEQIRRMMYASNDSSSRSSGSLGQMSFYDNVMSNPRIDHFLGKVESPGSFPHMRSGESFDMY
The test can be described thus: protein-binding microarray (RPBM); PBS, 2% BSA, 51.3 ng/ul salmon testes DNA, 50 uM zinc acetate, 200 nM TF, 25 C, 1 h; high values mean tight binding. To be noted: protein: recombinant; tags: N-terminal polyhistidine and DsRed monomer fusion (pET32a); label: CyDye5-dUTP incorporated in the synthesized complementary strand; 3' TTTTT single-stranded linker to array surface; dsDNA, one strand shown. A digest of the protocol: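 An Axon 4000B scanner gave the binding signal as per-feature fluorescence intensity in arbitrary units. This followed washing of a custom Agilent array that had been incubated for 1 h at 25 °C with 200 nM protein in PBS, 2% BSA, salmon testes DNA and 50 µM zinc acetate. The proteins were transcription factors fused at the N-terminus to polyhistidine and DsRed, expressed in E. coli BL21-CodonPlus and purified on Ni–NTA.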
For the sequence “TAGCTAATTCTTAATTAATTATACGCTAATGAATCACTTTCGGAGTCACCTAGTGCAG”, the binding signal is 23900 fluorescence intensity (a.u.).
The figure for “TATTGATTAAACATAATGGTCTCACAATATTTTAGTTACCCGGAGTCACCTAGTGCAG” is 27300 fluorescence intensity (a.u.); for “GAGTTTAATTAATTAATTTCTTAAAATTGATGTCATCACACGGAGTCACCTAGTGCAG” it is 54800 fluorescence intensity (a.u.).
The figure for “AGTAAAATGATTTGTAGTGTTAATAATAAAGAATAAATTACGGAGTCACCTAGTGCAG” is 10000 fluorescence intensity (a.u.); for “TGGCTTAATTTAATCCCCTCCATTCCGGATGCCTCTCCCTCGGAGTCACCTAGTGCAG” it is 20200 fluorescence intensity (a.u.).
For “ATCCGATTAATTAATTTGATTTAATGTAATGTAATTAGGGCGGAGTCACCTAGTGCAG” the value was 64600 fluorescence intensity (a.u.); for “ATGATTAGCAGCTGATTACTGTAGCATTACTGTAGCAAATCGGAGTCACCTAGTGCAG”, 45200 fluorescence intensity (a.u.); for “TATGATTGATATCCACGAATTGAAGAAGAAGTTGCATTGCCGGAGTCACCTAGTGCAG”, 55300 fluorescence intensity (a.u.).
As for “TTGATTGATGGGAGTCTAACAAAGTGACAAAACTTAGCAACGGAGTCACCTAGTGCAG”, the binding signal was 53900 fluorescence intensity (a.u.).
The figure for “TAATCAATTAAGAAATTAATTAATCCTTTGCTCCCTGATTCGGAGTCACCTAGTGCAG” is 54400 fluorescence intensity (a.u.).
For “CCTAATTGCGTCATGATTTGACAATGTAGTGCTACAGTAACGGAGTCACCTAGTGCAG” the value was 50800 fluorescence intensity (a.u.); for “TGATAATAATCTGTTCAATAATTTATCTTAAACAGGGCCTCGGAGTCACCTAGTGCAG”, 11200 fluorescence intensity (a.u.).
Consider “GTTTTAAATTAATATATCTCGCGGAATATTAGAGCAAACGCGGAGTCACCTAGTGCAG”, for which the binding signal is 12600 fluorescence intensity (a.u.).
The figure for “AATGATCTGATGGATGTTCTCTCACGTTCAAATCAGAGGCCGGAGTCACCTAGTGCAG” is 8430 fluorescence intensity (a.u.); for “AGTATAATTAGCATACTATGATATCGATATACACGTTATGCGGAGTCACCTAGTGCAG” it is 31400 fluorescence intensity (a.u.).
The figure for “TTATAATTGGAAAATAAATGAAGGGTTATAATTAAATGAACGGAGTCACCTAGTGCAG” is 12000 fluorescence intensity (a.u.).
For “GCTGACGTAGATAATCTTATGCTTTCAAATTTTACGATAGCGGAGTCACCTAGTGCAG” the value was 5670 fluorescence intensity (a.u.).
As to “CTCGAGGTCAAATCTTGATTAATTATGCTAATTAACGCGACGGAGTCACCTAGTGCAG”, the binding signal is 16800 fluorescence intensity (a.u.).
“TATGGTTAATTATGTATTTATCGACAACGGGATGTTCGTACGGAGTCACCTAGTGCAG”: the binding signal is 15000 fluorescence intensity (a.u.).
For “ACCATTAATAGATTGAGAGCGAATGAATTGGTGCCACGTGCGGAGTCACCTAGTGCAG” the value was 55000 fluorescence intensity (a.u.); for “TATAAAATTGATGGTTGGAATTATAAATATTTCGATTGAACGGAGTCACCTAGTGCAG”, 9830 fluorescence intensity (a.u.); for “CCGTGCTGCATGATTGACCAAACAGACCATGTTGGTTTTGCGGAGTCACCTAGTGCAG”, 29000 fluorescence intensity (a.u.).
The figure for “GTTACCTATTAATTAATAGGAAGATGATATAAATAGTTTACGGAGTCACCTAGTGCAG” is 19400 fluorescence intensity (a.u.); for “GTTTATAATAATTAAAACTTAATTAATCACATGTTATTACCGGAGTCACCTAGTGCAG” it is 22900 fluorescence intensity (a.u.); for “TTAAATTTATACCCCACTTATATCTCACTTACACATCACTCGGAGTCACCTAGTGCAG” it is 7930 fluorescence intensity (a.u.).
For “TAAGTAATTATTAATTCTTTTCCTATCATTTGATTTATTGCGGAGTCACCTAGTGCAG” the value was 11700 fluorescence intensity (a.u.).
As to “ACTGATTGACGTTTCTCATAACTAAAATATAGGTATTGTGCGGAGTCACCTAGTGCAG”, the binding signal was 60900 fluorescence intensity (a.u.).
The figure for “AACTAATTGTTTCTTCAGACTTCTTCAGAGCATTCTCCAGCGGAGTCACCTAGTGCAG” is 36800 fluorescence intensity (a.u.); for “TATCGATCGATTGATTGCTATAGCTAGGTCAAATCGATCGCGGAGTCACCTAGTGCAG” it is 28100 fluorescence intensity (a.u.).
The figure for “AATTCTAATATATTTGATTGTTTCAAAATAAAGTCTTTGCCGGAGTCACCTAGTGCAG” is 14700 fluorescence intensity (a.u.); for “CATCTTTGACCGGTTAAATTAGATCCTGTTCTAGATGAGGCGGAGTCACCTAGTGCAG” it is 3480 fluorescence intensity (a.u.); for “TTGATTGCCTCAGGTGGTCCGGACACCGTCTCAACATCCACGGAGTCACCTAGTGCAG” it is 17700 fluorescence intensity (a.u.).
For the sequence “AGCTGCATATATTGATTGACAGGTGTACCGATTCCTTATGCGGAGTCACCTAGTGCAG”, the binding signal is 54400 fluorescence intensity (a.u.).
The figure for “CTATTAAATTGATTATATATGATTTGTAGTTTATAGTTGGCGGAGTCACCTAGTGCAG” is 65100 fluorescence intensity (a.u.); for “TTGATTGATGTCATTTAAATTATCATTGGTCTTGGTGTATCGGAGTCACCTAGTGCAG” it is 41100 fluorescence intensity (a.u.); for “GATTATAAATTACAAGTGTTAATTTGATGAATTTTGTTATCGGAGTCACCTAGTGCAG” it is 19500 fluorescence intensity (a.u.).
The figure for “CCGCGATTACAATTAGCGCCGGATTAACCCTGCAATTAGCCGGAGTCACCTAGTGCAG” is 20500 fluorescence intensity (a.u.); for “GTCTTAATTGAATGCATCAATTATACTTTTGCAGGAGTTTCGGAGTCACCTAGTGCAG” it is 64900 fluorescence intensity (a.u.); for “TCTCCGTCCCCATCACCCTCGCAATTACTCCACCCGCCGGCGGAGTCACCTAGTGCAG” it is 5550 fluorescence intensity (a.u.).
The figure for “CCGTCGCCTGATGGAGCAGAATCGTGAAACACGTTGTAAGCGGAGTCACCTAGTGCAG” is 57800 fluorescence intensity (a.u.); for “GCGTAATTAGGCGGAGAGATTATAGGGAGAGAGATCGCGACGGAGTCACCTAGTGCAG” it is 16700 fluorescence intensity (a.u.); for “ATAATTGAAAATTGATTAGAGTACCTTTTGATGAGATAGCCGGAGTCACCTAGTGCAG” it is 57300 fluorescence intensity (a.u.).
Regarding “TTACAGATTGGCCCCTGTATTTCTCTCTCTCGTCTCTCCTCGGAGTCACCTAGTGCAG”, the binding signal was 24800 fluorescence intensity (a.u.).
